Shown are actives, neighbours in structure and some others; about 2.3% of the full set was active somewhere.
TRPV1 agonist: agonists of human vanilloid receptor 1 (TRPV1); TRPV1-expressing cells, Fluo-8 calcium influx, agonist mode; actives 0.19% (n = 320,000); activation, % at 8.33 µM; in the data active = activation above about 80%; inconclusive = between about 30% and that limit; note: 0% is about no effect
Target sequence (Q8NER1 whole entry, looked up): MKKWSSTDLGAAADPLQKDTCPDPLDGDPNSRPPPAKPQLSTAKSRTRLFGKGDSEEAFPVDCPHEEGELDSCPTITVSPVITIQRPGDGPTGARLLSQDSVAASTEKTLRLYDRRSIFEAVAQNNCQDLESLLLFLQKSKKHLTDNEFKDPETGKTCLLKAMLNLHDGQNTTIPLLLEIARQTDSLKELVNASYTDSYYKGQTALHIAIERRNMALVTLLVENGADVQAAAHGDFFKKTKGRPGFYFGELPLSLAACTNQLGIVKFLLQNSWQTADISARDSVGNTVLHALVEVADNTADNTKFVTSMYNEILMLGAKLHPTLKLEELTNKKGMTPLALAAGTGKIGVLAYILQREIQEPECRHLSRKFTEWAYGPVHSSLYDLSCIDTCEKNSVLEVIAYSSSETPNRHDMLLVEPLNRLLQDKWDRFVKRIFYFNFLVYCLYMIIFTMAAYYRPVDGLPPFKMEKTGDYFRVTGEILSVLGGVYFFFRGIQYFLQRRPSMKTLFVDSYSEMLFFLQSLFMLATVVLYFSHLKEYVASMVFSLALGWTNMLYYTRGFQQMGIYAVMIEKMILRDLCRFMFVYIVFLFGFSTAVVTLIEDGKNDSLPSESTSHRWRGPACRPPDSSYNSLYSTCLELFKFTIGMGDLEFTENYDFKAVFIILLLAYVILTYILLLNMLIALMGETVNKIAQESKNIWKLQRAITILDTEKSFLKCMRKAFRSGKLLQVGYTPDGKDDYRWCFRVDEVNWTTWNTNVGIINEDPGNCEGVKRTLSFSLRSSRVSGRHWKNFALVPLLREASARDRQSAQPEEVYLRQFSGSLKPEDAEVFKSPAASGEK
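Cells expressing TRPV1 were dye-loaded with Fluo-8 and read kinetically: 10 s baseline, 3 min after compound (agonist portion), then 2 min after EC20 capsaicin (allosteric enhancer portion). Calcium-bound dye fluorescence at 480/520 nm.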
FUS yeast rescue: rescues growth of FUS-expressing yeast; AID 1347120; actives 0.24% (n = 390,000); S. cerevisiae FUS-expressing, growth rescue, OD600, 24 h; Potency, µM (top dose mostly 76.6 µM), hits mostly activators;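 note: potency is the fitted concentration of half-maximal effect; plate controls were DMSO vehicle for no effect and reference control for full effect; nearly all actives have a fitted effect of over 55% in size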
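Cultures pregrown in 2.5% raffinose medium are shifted to minimal medium containing 2% galactose to express toxic FUS. Compounds are tested at several concentrations. After 24hr at 30C, growth is quantified at 600 nm absorbance.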
ELG1 repair inh: blocks ELG1-dependent DNA repair in HEK293T cells | HEK293T ELG1-luciferase reporter, luminescence, 16 h; DNA damage induced by 5-fluorouridine | Potency, µM (doses to about 46.1 µM), inactives show at the top dose activity change, negative = inhibition, actives largely listed as inhibitors | actives 2.3% (n = 330,000); note: potency is the fitted concentration of half-maximal effect; % is set by controls: 0 for no effect and ±100 for the full control effect; nearly all actives have a fitted effect of over 55% in size
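Overnight (16 hr) co-exposure of 2,000 cells/well to 5-fluorouridine and compound at 37 °C preceded detection. Luciferase was quantified via ONE-Glo luminescence; loss of signal denotes inhibition.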
Giardia kill: kills Giardia lamblia. Giardia lamblia trophozoite viability. actives 0.15% (n = 340,000). AID 540267. activity change, % at 7.66 µM, hits read low; in the data active = activity change below about -80%; inconclusive = between about -30% and that limit;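 note: parasites exposed to compound for two days anaerobically before the ATP read; % is set by controls: 0 for no effect and ±100 for the full control effect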
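Anaerobic 48 hrs incubation at 37 deg C of 100 trophozoites/well with test compounds; ATPLite 1-Step luminescence, 15-30 min RT, reports cellular ATP as viability.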
TRPV1 potentiator: enhances activation of the human vanilloid receptor TRPV1; actives 0.02% (n = 320,000); AID 540277; potentiation, % at 8.33 µM; TRPV1-expressing cells, Fluo-8 calcium influx, capsaicin EC20 potentiation; in the data active = potentiation above about 80%; inconclusive = between about 30% and that limit; note: 0% is about no effect
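Fluo-8 calcium influx in TRPV1-expressing cells, kinetic read (ex 480/em 520 nm). Compound added and read 3 min for agonist activity, followed by capsaicin at EC20 final and 2 min further read for enhancement.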
* hit, by the source's call; i = inactive; ? = inconclusive; · = not tested or not shown. Unless noted, calls come from the whole dose curve; as a rule, active = well fitted curve in the direction sought with a large enough effect; inconclusive = small, poorly fitted or top-dose-only effect, or another doubt; inactive = no such curve, though single readings can be large; an effect the other way counts as inactive or inconclusive.

SMILES	TRPV1 agonist	FUS yeast rescue	ELG1 repair inh	Giardia kill	TRPV1 potentiator
COc1ccc(NC(=O)N(C)C[C@H]2Oc3c(NC(=O)c4nc5ccccc5s4)cccc3C(=O)N([C@@H](C)CO)C[C@H]2C)cc1	·	16µM*	-10%	12	·
COCCn1c(SCC(=O)Nc2ccc(S(=O)(=O)N(C)C)cc2)nc2ccccc21	6	i	15µM*	8	1
Cc1c(NC(=O)c2cc(-c3ccc(F)cc3)nc3ccccc23)c(=O)n(-c2ccccc2)n1C	·	i	8.2µM*	13	·
CC(C)(C)NC(=O)CSc1nc(O)cc(=O)n1-c1ccccc1	4	i	-3%	5	1
Oc1cccc(/C=N/Nc2cc(N3CCOCC3)nc(N3CCOCC3)n2)c1	93*	·	?	14	-29
CCOC(=O)c1c(C)[nH]c(C(=O)COC(=O)/C=C/c2cccc(OC)c2OC)c1C	-1	·	-1%	-10	6
Cc1ccc2nsnc2c1NC(=O)c1ccc([N+](=O)[O-])o1	2	i	?	-85*	21
COc1cccc(CCNC(=O)CCc2nnc(-c3cc(C)oc3C)o2)c1	3	i	-2%	-10	101*
COc1ccc2c(c1)[C@@]1(NCCc3c1[nH]c1ccc(OC)cc31)C(=O)N2	·	i	·	·	·
CCOC(=O)c1c(C)nc2sc(C(N)=O)c(N)c2c1-c1ccc(OC)cc1	0	i	13µM*	4	10
Cc1ccc(NC(=O)Cc2ccc(Cl)c(Cl)c2)cc1S(=O)(=O)N(C)C	16	·	15µM*	-6	5
CCOC(=O)CSc1nc2cc3c(cc2cc1C)OCO3	-3	i	4%	-10	7
CCOC(=O)c1cc(-c2ccc(OC)cc2)n(CCC(=O)Nc2nc3ccc(OCC)cc3s2)c1C	·	i	·	·	·
CCc1ccc(NC(=O)c2sc3nc(C)nc(N4CCN(c5ccccn5)CC4)c3c2C)cc1	2	i	-3%	1	2
COc1ccc(-c2cc(C(=O)NCc3ccco3)c3ccccc3n2)cc1OC	·	i	·	11	·
Cc1cccc2cc(/C=N/NC(=O)c3ccncc3)c(Cl)nc12	?	i	-11%	0	-1
CCc1ccccc1S(=O)(=O)Cc1ccc(C(=O)N2CCN(c3ccccc3OC)CC2)o1	4	i	23µM*	0	5
Cc1nc(SCc2nc3ccc(F)cc3[nH]2)c2oc3ccccc3c2n1	·	i	?	12	·
Cc1ccc2cc(C(c3nnnn3C3CCCC3)N(Cc3ccccc3)Cc3ccco3)c(=O)[nH]c2c1 (configuration not stated)	3	i	4%	10	24
COc1ccc(-c2nc(NC(=O)C3CCN(c4nc5ccccc5o4)CC3)sc2C)cc1	4	i	12µM*	14	-3
Cc1nc(SCc2cccc(F)c2)c2oc3ccccc3c2n1	7	i	21µM*	4	4
C/C(=N\NC(=O)c1ccncc1)c1cccc(NC(=O)c2ccc(C(C)(C)C)cc2)c1	85*	i	?	?	0
COc1cccc2c1C(=O)c1c(O)c3c(c(O)c1C2=O)C[C@@](O)(C(C)=O)C[C@@H]3O[C@H]1C[C@H](N)[C@H](O)[C@H](C)O1	6	i	3.3µM*	9	-6
CN=c1scc(-c2ccc(OC)cc2)n1/N=C(\C)c1cccnc1	1	i	18µM*	-14	8
C[C@]12c3[nH]c4ccc(Cl)cc4c3CCN1C(=O)[C@@H](CC(=O)NCc1cccc(C(F)(F)F)c1)C[C@@H]2C(=O)N1CCCCC1	·	?	23µM*	-12	·
CCN(CC)CCNC(=O)C(=O)NCC(c1cccnc1)N1CCN(c2ccc(F)cc2)CC1 (configuration not stated)	·	i	·	·	·
O=C(C1CCCN(c2ncnc3c2nc2n3CCCCC2)C1)N1CCN(c2cccc(Cl)c2)CC1 (configuration not stated)	19	?	8.2µM*	-6	-5
Cc1ccc(NC(=O)c2ccc([N+](=O)[O-])o2)cc1C	?	i	?	-94*	-12
COc1cccc(N/C(N)=N/c2nc(CSc3ccccn3)cc(=O)[nH]2)c1	4	·	-11%	·	-2

Screening results from PubChem BioAssay.
